# Shown is part of a subset that was picked to be rich in the strongest signals.
# How the values were obtained:
# Test in all cases: glycan array binding signal (z-score within array); higher = stronger binding
# Conditions in all cases: glycan notation: IUPAC condensed, linker removed
# [1] = system: Neu5Ac(a2-8)Neu5Ac(a2-3)Gal(b1-4)Glc
# Summary of the method: (§1)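 From the Consortium for Functional Glycomics database, 3228 arrays were curated, keeping only those whose protein sequence was available. Binding is given as a within-array Z-score averaged across arrays sharing a protein sequence and across linkers. Negative Z-scores can be read as non-binding.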
# [2] = system: Neu5Ac(a2-8)Neu5Ac(a2-8)Neu5Ac(a2-3)[GalNAc(b1-4)]Gal(b1-4)Glc
# Summary of the method: as §1
# [3] = system: Neu5Gc(a2-3)Gal(b1-3)[Fuc(a1-4)]GlcNAc
# Summary of the method: as §1
# [4] = system: Neu5Ac(a2-8)Neu5Ac(a2-3)[Gal(b1-3)GalNAc(b1-4)]Gal(b1-4)Glc
# Summary of the method: as §1
# [5] = system: Neu5Gc(a2-3)Gal(b1-3)GlcNAc
# Summary of the method: as §1
# [6] = system: Neu5Ac(a2-8)Neu5Ac(a2-8)Neu5Ac(a2-8)Neu5Ac(a2-8)Neu5Ac(a2-8)Neu5Ac(a2-8)Neu5Ac(a2-8)Neu5Ac
# Summary of the method: as §1
# [7] = system: Neu5Ac9Ac(a2-6)Gal(b1-4)GlcNAc
# Summary of the method: as §1
# [8] = system: Neu5Gc(a2-3)Gal(b1-4)GlcNAc
# Summary of the method: as §1
substance,measurement,setting,value
Actinohivin (Actinomycete K97),glycan array binding signal (z-score),[1],-0.163
same,glycan array binding signal (z-score),[2],-0.14
same,glycan array binding signal (z-score),[3],-0.168
AgI/II Vhelical-GFP (Streptococcus mutans),glycan array binding signal (z-score),[4],0.136
same,glycan array binding signal (z-score),[5],0.551
"SiiE (Salmonella typhimurium), A0A0H3NVH0",glycan array binding signal (z-score),[2],-0.437
"MIC3-MAR1b (Eimeria tenella), B6VCV4",glycan array binding signal (z-score),[6],-0.531
"MIC3-MAR5 (Eimeria tenella), B6VCV4",glycan array binding signal (z-score),[6],-0.75
LcI (Legionella pneumophila),glycan array binding signal (z-score),[7],0.198
"GspB (Streptococcus gordonii), Q939N5",glycan array binding signal (z-score),[7],2.97
"SpGH101 (Streptococcus pneumoniae), Q8DR60",glycan array binding signal (z-score),[8],-0.177
AgI/IIC123-GFP (Streptococcus mutans),glycan array binding signal (z-score),[8],-0.472

# From the supplement of paper PMC8728848
